# From PubChem BioAssay
# This is a sample that favours compounds with a hit; in the whole collection about 2.6% have one here.
# IDE cell activ: IDE (human) activation, cell-based; P14735; actives 0.073% (n = 340,000); HEK cells, FAbeta-B cleavage, fluorescence polarization; 0% vehicle, 100% cell-free pure enzyme wells; activation, % at 5.96 µM;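 active means activation above the mean of all tested compounds plus 3 SD, set per screening campaign, cut at about 17% in these data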
# Target sequence (P14735 whole entry, looked up): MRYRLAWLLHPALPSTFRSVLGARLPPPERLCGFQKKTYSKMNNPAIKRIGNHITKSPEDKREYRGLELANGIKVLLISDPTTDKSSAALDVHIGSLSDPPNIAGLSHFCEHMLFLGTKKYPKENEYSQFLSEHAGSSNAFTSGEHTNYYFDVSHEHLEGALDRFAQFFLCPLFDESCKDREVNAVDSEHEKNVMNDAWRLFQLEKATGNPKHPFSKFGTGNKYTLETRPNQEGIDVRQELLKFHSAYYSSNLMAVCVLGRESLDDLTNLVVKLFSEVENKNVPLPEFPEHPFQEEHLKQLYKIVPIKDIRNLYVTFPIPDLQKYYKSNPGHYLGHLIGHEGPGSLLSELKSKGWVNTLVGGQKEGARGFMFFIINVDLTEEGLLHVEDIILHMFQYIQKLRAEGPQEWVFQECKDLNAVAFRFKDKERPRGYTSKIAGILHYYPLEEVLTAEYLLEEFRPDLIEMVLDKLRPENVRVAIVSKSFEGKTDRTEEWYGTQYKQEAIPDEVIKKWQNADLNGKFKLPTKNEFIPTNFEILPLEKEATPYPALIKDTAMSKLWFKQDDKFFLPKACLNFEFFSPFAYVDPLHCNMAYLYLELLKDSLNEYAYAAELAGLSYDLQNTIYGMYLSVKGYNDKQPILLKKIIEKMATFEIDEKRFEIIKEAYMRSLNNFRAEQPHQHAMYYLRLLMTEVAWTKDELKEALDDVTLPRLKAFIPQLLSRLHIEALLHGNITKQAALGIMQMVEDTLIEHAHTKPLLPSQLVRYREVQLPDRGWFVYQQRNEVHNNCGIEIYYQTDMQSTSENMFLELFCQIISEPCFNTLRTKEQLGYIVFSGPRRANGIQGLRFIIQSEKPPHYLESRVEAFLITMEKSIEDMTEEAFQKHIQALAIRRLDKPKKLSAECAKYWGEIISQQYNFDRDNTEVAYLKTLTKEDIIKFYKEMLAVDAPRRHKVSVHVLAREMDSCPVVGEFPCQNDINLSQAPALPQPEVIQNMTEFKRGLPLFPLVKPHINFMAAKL
# IDE cell inh: inhibits human insulin-degrading enzyme in HEK cells; FAbetaB cleavage, fluorescence polarization; actives 0.41% (n = 320,000); P14735; inhibition, % at 5.59 µM;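 active means percent inhibition above the average of all tested compounds plus 3 SD, set per screening campaign, cut at about 16% in these data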;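 further: IDE supplied by intact live HEK cells; FP after avidin binding of uncleaved biotin substrate so inhibition keeps polarization high; 0% = DMSO wells and 100% = 60 µM reference IDE inhibitor Ii1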
# Myeloid diff MLP: compounds promoting myeloid differentiation; ER-HoxA9 myeloid progenitors, lysozyme-GFP differentiation, flow cytometry; calls only at 10 µM; actives 1% (n = 360,000);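 active means normalized GFP-positive differentiation at or above the plate's own cutoff, the solvent-only control mean plus 3 SD; inconclusive means no clear call, values can overlap the other calls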;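 further: cells exposed to compound for four days before flow analysis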
# TPT1 inh: inhibitors of Candida albicans tRNA 2'-phosphotransferase TPT1; AID 1962; inhibition, % at 5 µM; recombinant caTPT1, FP RNA substrate dephosphorylation; actives 0.81% (n = 300,000);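 active means inhibition above the mean of all tested compounds plus 3 SD, set per screening campaign, cut at about 24% in these data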;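 further: plate controls were DMSO alone for no effect and ferristatin control at 100 nM for full effect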
# CRFBP-R2 agonist: CRF-BP/CRF-R2 complex agonism; HEK293 CRF-R2/CRF-BP, calcium dye fluorescence (FLIPR); percent of saturating CRF peptide response; activation, % at 13.2 µM; actives 0.46% (n = 350,000);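 active means activation of at least 50%, plus an integration ratio under a set limit after plate pattern correction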;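 further: plate controls were neutral control wells without compound for no effect and CRF at EC100 for full effect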
# CRFBP-R2 block: CRF-BP/CRF-R2 complex antagonism; HEK293 CRF-R2/CRF-BP, CRF-induced calcium fluorescence; inhibition, % at 11.8 µM; actives 0.59% (n = 350,000);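 active means inhibition of the ligand-induced calcium signal above about 50% at the single tested concentration, limit read from the data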
# Myeloid diff: compounds promoting myeloid differentiation. calls only. actives 2% (n = 2,300). shares compounds with Myeloid diff MLP. ER-HoxA9 myeloid progenitors, GFP/Mac1 double-positive flow;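 active means share of green or green-and-red cells above 9 and 9% in run 1 or 4 and 3% in run 2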
# GFP autofluor: flagged as fluorescent in myeloid differentiation counter-screen. shares compounds with Myeloid diff MLP. ER-HoxA9 myeloid progenitors, no estrogen, GFP autofluorescence flow cytometry; vehicle wells 0%, positive control 100%. fluorescence response, % (concentration not given with the values). actives 7.4% (n = 2,300);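 active means over 5% cells positive for green fluorescent reporter, or over 2% positive for both it and APC stain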;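 further: range taken on the double positive population between DMSO and positive control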
# An asterisk follows results filed as active; i = inactive; ? = inconclusive; . = no result shown; + = active, no number.
SMILES,IDE cell activ,IDE cell inh,Myeloid diff MLP,TPT1 inh,CRFBP-R2 agonist,CRFBP-R2 block,Myeloid diff,GFP autofluor
Cn1c(=O)c2c(SCC(=O)c3ccccc3)nc(C3CC3)nc2n(C)c1=O,-3,-2,i,-2,3,2,i,0
COc1cccc2sc(=NC(=O)CS(=O)(=O)c3ccc(Cl)cc3)n(C)c12,7,2,+,-3,1,8,i,0
Cc1ccc(S(=O)(=O)N2CCN(C(=O)Cc3c(F)cccc3Cl)CC2)cc1,1,0,i,-2,1,-9,.,.
CC1CN(c2sc(S(C)(=O)=O)nc2S(=O)(=O)c2ccc(Cl)cc2)CC(C)O1 (stereo not given),2,0,i,0,-3,-9,i,0
C=CCNC(=S)/N=c1/ccccn1CC,5,-1,i,1,-1,4,i,4
C[C@H](CO)N1C[C@H](C)[C@@H](CN(C)C(=O)NC2CCCCC2)Oc2ccc(NS(=O)(=O)c3ccc(F)cc3)cc2C1=O,2,3,i,.,-1,1,.,.
C[n+]1ccccc1/C=C/c1ccc2ncccc2c1,5,.,+,.,-2,8,+,0
C/C(=N/NC(=O)c1cccc(C)c1)c1c(O)cc(C)oc1=O,3,4,i,0,1,-10,i,0
CCn1c(SCC(=O)NC2CCCCC2)nnc1-c1ccccc1F,0,3,i,0,0,-10,.,.
CC(C)CN1CCN(Cc2cccc3ncccc23)CC1CCO (stereo not given),-1,4,i,-2,-1,-4,.,.
COCc1c(C(=O)N/N=C/c2ccc(C)o2)nnn1-c1nonc1N,1,4,i,-3,0,18,.,.
Cn1cc(CN(CCCN2CCOCC2)C(=S)Nc2cccc(Cl)c2)c2ccccc21,6,-5,+,-6,0,-18,i,0
Cc1ccc(Cn2c(=O)n(-c3ccccc3)c(=O)c3ccc(C(=O)NCc4ccco4)cc32)cc1,0,1,i,-4,2,-3,i,2
O=C1NC(=S)S/C1=C/c1ccc(Oc2cnccn2)cc1,-6,9,i,3,6,30,.,.
COc1ccc(N(CC(=O)N/N=C/c2ccco2)S(=O)(=O)c2ccccc2)cc1Cl,5,-1,i,2,-3,-14,.,.
COc1ccc(OC)c(N(CCN2C(=O)c3ccccc3C2=O)C(=O)C2CCC(=O)C2C)c1 (stereo not given),.,.,i,.,-2,6,.,.
CCOc1cc(C)nc(NCc2ccccc2)n1,2,-1,+,1,-1,3,i,4
O=c1c2ccccc2nnn1-c1ccccc1[N+](=O)[O-],.,.,i,.,-1,0,.,.
COCCn1nnnc1CN1CCN2CCCC2C1 (stereo not given),0,4,+,-2,4,2,i,0
CCOC(=O)c1c(S(=O)(=O)Nc2ccc(F)cc2C)c(C)n(C)c1C,0,7,i,3,-1,1,.,.
COc1ccccc1-c1ccc(SCc2ccccc2)nn1,-1,-1,i,0,0,13,.,.
COc1ccc(Cc2nnc(SCC(=O)N3CCN(c4ccccc4)CC3)o2)cc1,-4,-1,i,1,-2,16,.,.
Cc1nc(SCC(=O)N(C)C2(C#N)CCCCC2)c2ccccc2n1,-4,-2,i,.,-2,-1,i,4
COc1ccc(CN2C(=O)c3ccccc3C2=O)cc1C(=O)N(C)CC(=O)Nc1ccc(F)cc1,3,-3,i,.,-1,-15,.,.
NNC(=O)COc1ccc(-c2nccc(-c3ccc(F)cc3)n2)cc1,4,-1,i,1,-1,-3,i,0
SMILES,IDE cell activ,IDE cell inh,Myeloid diff MLP,TPT1 inh,CRFBP-R2 agonist,CRFBP-R2 block,Myeloid diff,GFP autofluor
O=C(Nc1ccccc1F)c1ccc([N+](=O)[O-])s1,-1,-2,+,4,-2,1,i,0
c1ccc2c(c1)CCN(c1nc(CN3CCOCC3)nc3sc4c(c13)CCCC4)C2,1,2,i,2,-2,-18,.,.
O=C(Nc1cccc2ccccc12)C1CCN(C(=O)Cc2ccccc2)CC1,-3,2,.,2,3,-1,i,0
Cc1csc(=O)n1CC(=O)OCC(=O)NNC(=O)c1ccc([N+](=O)[O-])cc1,6,2,+,3,0,4,i,0
CC(C)c1cccc(OCCN2CCCC2)c1,5,1,i,-1,1,2,.,.
C=C(c1cn(C(C)=O)c2ccccc12)c1cn(C(C)=O)c2ccccc12,-2,.,i,.,4,-17,i,0
O=C(CSc1nnc(-c2ccncc2)n1Cc1ccco1)Nc1ccccc1Cl,4,9,i,2,0,1,.,.
CC1CC(C)CN(CCCNC(=O)C2CCC(=O)N2C2CCCC2)C1 (stereo not given),1,0,i,-1,2,18,i,0
COc1ccc(CC(=O)NNC(=O)c2ccc(SCc3cc(F)ccc3F)c([N+](=O)[O-])c2)cc1,6,8,i,2,4,10,i,0
Cc1ccc(C)c2[nH]c(=O)c(C(c3nnnn3C(C)(C)C)N3CC=C(c4ccc(F)cc4)CC3)cc12 (stereo not given),4,.,+,.,5,-15,i,1
Cc1ccc([C@H]2C(C(=O)O)=CC[C@@H](c3ccc4c(c3)OCO4)N2S(=O)(=O)c2ccc(C)cc2)cc1,-1,5,i,.,-5,-3,.,.
O=C(c1ccccc1)c1cccs1,-2,2,i,0,1,-1,.,.
Cc1cccc(Cn2c(=O)n(-c3ccc(CC(=O)NCc4ccco4)cc3)c(=O)c3sccc32)c1,5,4,i,-4,0,7,i,0
CC[C@@]1(C(=O)OC)N[C@H](CN(C)C(=O)COC)[C@@H]2C(=O)N(Cc3ccccc3)C(=O)[C@@H]21,5,0,+,.,0,1,i,7.3*
Cc1ccccc1C(=O)Nc1ccc2c(C#N)c3nc4ccccc4nc3n2c1,-6,3,+,9,84*,-38,i,2.3*
O=C(CCn1c(=O)sc2ccccc21)NC1=NCCS1,1,-2,i,-1,0,3,i,0
C#CCOCCOCCOCCNc1nc(N2CCN(C(=O)[C@H]([C@@H](C)CC)n3cc([C@@H](N)CO)nn3)CC2)nc(N2CCN(C(=O)[C@H](Cc3ccc(O)cc3)n3cc([C@@H](N)C(C)CC)nn3)CC2)n1 (stereo not given in full),-5,3,i,-1,0,-2,i,0
CC(O)CCC(=O)NNC1=CC(=O)CC(C)(C)C1 (stereo not given),.,1,.,3,.,.,.,.
COc1cc(Cl)cc(/C=C/c2ccc3ccccc3n2)c1OC(C)=O,-10,5,i,1,-1,-3,.,.
